# Measurements taken from PubChem BioAssay (NCATS).
# “And” between values parts separate entries of the source, which are not always exact repeats. Identical values can stand only once. Results filed as inconclusive are left out. Entries that show only a call come without a potency. The source made the active and inactive calls. Unless noted, calls come from the whole dose curve. Square brackets hold non-standard residues; d marks the D form. Peptide text beside a SMILES is read from it. * marks the point of attachment. Nva = CCC[C@H](N)C(=O)O; Cbz = O=C(OCc1ccccc1)*
# What was measured:
# [1] = qHTS for Inhibitors of the Functional Ribonucleoprotein Complex (vRNP) of Lassa (LASV) Arenavirus: LASV Primary Screen - GLuc reporter signal (AID 1347082; calls by dose curve; tested in HEK293 reporter line; note: nearly all actives have a fitted effect of over 60% in size; note: potency is the fitted concentration of half-maximal effect)
# [2] = qHTS for Inhibitors of the Functional Ribonucleoprotein Complex (vRNP) of Lassa (LASV) Arenavirus: Viability assay - alamar blue signal for LASV Primary Screen (AID 1347083; calls by dose curve; tested in HEK293 reporter line; note: nearly all actives have a fitted effect of over 80% in size; note: potency is the fitted concentration of half-maximal effect)
# [3] = qHTS for Inhibitors of the Functional Ribonucleoprotein Complex (vRNP) of Lymphocytic Choriomeningitis Arenaviruses (LCMV): Viability assay - alamar blue signal for LCMV Primary Screen (AID 1347085; calls by dose curve; tested in HEK293 reporter line; note: nearly all actives have a fitted effect of over 80% in size; note: potency is the fitted concentration of half-maximal effect)
# [4] = Primary qHTS to identify inhibitors of SARS-CoV-2 cell entry (AID 1645846); conditions: activity change, negative = inhibition: at 57.1 µM (top of the series) unless noted; note: nearly all actives have a fitted effect of over 45% in size; note: potency is the fitted concentration of half-maximal effect
# Outline: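 HEK293-ACE2 (Expi293F, stable hACE2), 1500 cells/well, o/n 37C; cpd 23 nL pin, 1 h; MLV-PP w/ SARS-CoV-2-S (Wuhan-Hu-1, Δ19 C-term); 48 h 37C; Bright-Glo luminescence; normalized vs S-PP and bald PP.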
# [5] = Inducers of the Endoplasmic Reticulum Stress Response (ERSR) in human glioma: Validation (AID 504836; active = well fitted curve in the direction sought with a large enough effect; an effect the other way counts as inactive or inconclusive)
# Outline: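 Stably transfected U87-MG glioma cells carrying a GRP78-based luciferase sensor; 16 h compound incubation. Luminescence end-point read 10 min after Bright-Glo addition at room temperature.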
# [6] = molecular target: Ubiquitin carboxyl-terminal hydrolase 1 (Homo sapiens) (UniProt O94782); assay: Inhibitors of USP1/UAF1: Pilot qHTS (AID 504865; active = well fitted curve in the direction sought with a large enough effect; an effect the other way counts as inactive or inconclusive; note: potency is the fitted concentration of half-maximal effect; nearly all actives have a fitted effect of over 35% in size)
# Ubiquitin carboxyl-terminal hydrolase 1 (Homo sapiens), sequence (O94782 whole entry, looked up): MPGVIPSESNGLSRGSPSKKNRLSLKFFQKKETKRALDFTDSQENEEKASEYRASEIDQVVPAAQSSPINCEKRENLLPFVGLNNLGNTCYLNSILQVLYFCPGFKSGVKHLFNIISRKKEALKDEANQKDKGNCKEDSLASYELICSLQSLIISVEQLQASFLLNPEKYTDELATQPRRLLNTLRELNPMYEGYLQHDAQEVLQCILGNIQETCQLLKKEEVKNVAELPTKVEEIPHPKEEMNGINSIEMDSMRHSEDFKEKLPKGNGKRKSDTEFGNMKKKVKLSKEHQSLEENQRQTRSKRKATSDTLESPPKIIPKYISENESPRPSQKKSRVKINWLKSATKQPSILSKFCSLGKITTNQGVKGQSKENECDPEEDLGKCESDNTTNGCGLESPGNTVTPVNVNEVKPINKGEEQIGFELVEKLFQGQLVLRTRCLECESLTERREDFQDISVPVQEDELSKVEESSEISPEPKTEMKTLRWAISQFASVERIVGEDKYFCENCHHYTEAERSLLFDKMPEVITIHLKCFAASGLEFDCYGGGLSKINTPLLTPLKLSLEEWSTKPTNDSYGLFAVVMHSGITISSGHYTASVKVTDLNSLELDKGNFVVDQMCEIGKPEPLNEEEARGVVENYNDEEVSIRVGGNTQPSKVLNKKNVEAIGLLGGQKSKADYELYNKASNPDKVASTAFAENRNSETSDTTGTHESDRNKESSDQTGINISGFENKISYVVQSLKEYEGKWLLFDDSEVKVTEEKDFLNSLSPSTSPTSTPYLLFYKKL
# Outline: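 1nM USP1/UAF1 + cpd, 15 min RT; start w/ Ub-Rho 150nM final; kinetic FL 480/540 nm, 6 reads q60 s. Buffer 50mM HEPES pH 7.8, 0.5mM EDTA, 1mM TCEP, 0.01% Tween-20, 0.1 mg/ml BSA.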
# [7] = S16 Schwann cell PMP22 intronic element beta-lactamase assay (AID 624044); note: potency is the fitted concentration of half-maximal effect; nearly all actives have a fitted effect of over 15% in size
# Outline: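 Beta-lactamase reporter under a PMP22 intronic regulatory element in stable S16 rat Schwann cells; 24 h compound exposure. 460 nm blue signal normalized between DMSO (0%) and potassium clavulanate, with 535 nm FRET tracking viability; curves classed by r2 and response.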
# [8] = Primary qHTS for inhibitors of SARS-S pseudo-typed particle cell entry (AID 1479145); note: potency is the fitted concentration of half-maximal effect; nearly all actives have a fitted effect of over 45% in size
# [9] = Primary qHTS for inhibitors of MERS-S pseudo-typed particle cell entry (AID 1479149); note: nearly all actives have a fitted effect of over 60% in size
# [10] = Primary qHTS for Vero E6 cytotoxicity: counterscreen for inhibitors of SARS-S pseudo-typed particle cell entry (AID 1479150); conditions: outcome: dose series up to 57.1 µM unless noted
# [11] = Cytotoxicity counterscreen for inhibitors of SARS-CoV-2 cell entry (AID 1645845); note: nearly all actives have a fitted effect of over 50% in size; note: potency is the fitted concentration of half-maximal effect
# Outline: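 Counterscreen run in the same HEK293-ACE2 line as the pseudotyped-particle entry assay, without particles. Viability after 48 h at 37 C was read as ATP luminescence, scaled between cell-containing and cell-free wells.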
# [12] = qHTS profiling of the MIPE4 collection as inhibitors of Plasmodium falciparum (3D7) proliferation (AID 743344; call rule not given here); conditions: P. falciparum 3D7 in erythrocytes, SYBR Green DNA fluorescence, 72 h; at 28.5 µM (top of the series) unless noted
# Outline: (§1)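 Parasite DNA was quantified by SYBR Green I fluorescence (ex 485, em 535 nm) after overnight lysis in saponin/Triton buffer at room temperature. Cultures at 0.3% parasitemia and 2.5% hematocrit were first exposed to compound for 72 h at 37 C; signals were normalised to artemisinin (0.29 uM) and vehicle wells.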
# [13] = qHTS profiling of the MIPE4 collection as inhibitors of Plasmodium falciparum (DD2) proliferation (AID 743345; call rule not given here); conditions: P. falciparum Dd2 in erythrocytes, SYBR Green DNA, 72 h; at 28.5 µM (top of the series) unless noted
# Outline: as §1
# [14] = qHTS profiling of the MIPE4 collection as inhibitors of Plasmodium falciparum (HB3) proliferation (AID 743347; call rule not given here); conditions: P. falciparum HB3 in erythrocytes, SYBR Green DNA, 72 h; at 28.5 µM (top of the series) unless noted
# Outline: as §1
# [15] = molecular target: Nucleoprotein (Lymphocytic choriomeningitis virus (strain Armstrong)) (UniProt P09992); assay: qHTS for Inhibitors of the Functional Ribonucleoprotein Complex (vRNP) of Lymphocytic Choriomeningitis Arenaviruses (LCMV): LCMV Primary Screen - GLuc reporter signal (AID 1347086); note: nearly all actives have a fitted effect of over 70% in size
# Nucleoprotein (Lymphocytic choriomeningitis virus (strain Armstrong)), sequence (P09992 whole entry, looked up): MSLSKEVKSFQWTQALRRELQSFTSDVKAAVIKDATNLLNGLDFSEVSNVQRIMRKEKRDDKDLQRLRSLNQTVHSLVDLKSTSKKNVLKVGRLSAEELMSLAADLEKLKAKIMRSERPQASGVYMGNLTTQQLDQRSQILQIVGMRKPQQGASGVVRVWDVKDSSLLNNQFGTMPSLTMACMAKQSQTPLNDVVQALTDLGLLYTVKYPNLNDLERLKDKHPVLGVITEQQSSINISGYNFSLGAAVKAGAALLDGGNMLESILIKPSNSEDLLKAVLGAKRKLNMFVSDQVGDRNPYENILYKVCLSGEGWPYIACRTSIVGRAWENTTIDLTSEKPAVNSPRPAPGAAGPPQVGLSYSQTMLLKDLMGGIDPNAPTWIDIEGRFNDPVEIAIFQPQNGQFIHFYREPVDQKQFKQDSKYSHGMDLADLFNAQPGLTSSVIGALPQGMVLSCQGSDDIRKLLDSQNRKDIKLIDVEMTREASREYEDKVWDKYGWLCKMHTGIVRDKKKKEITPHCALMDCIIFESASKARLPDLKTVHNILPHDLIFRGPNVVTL
# [16] = Primary qHTS for Huh7 cytotoxicity: counterscreen for inhibitors of MERS-S pseudotyped particle cell entry (AID 1479147); conditions: outcome: dose series up to 57.1 µM unless noted
# [17] = VSVG counterscreen qHTS to identify inhibitors of SARS-CoV-2 cell entry (AID 1645847); note: potency is the fitted concentration of half-maximal effect; nearly all actives have a fitted effect of over 65% in size
# Outline: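 Expi293F/hACE2 cells, overnight plating; cpd 1 h, 37C/5% CO2; + VSV-G PP (MLV pseudotyping), 48 h; supernatant removed, Bright-Glo luciferase read. Norm: VSV-G PP and bald PP wells.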
# [18] = Confirmatory qHTS for VERO E6 Cytotoxicity Assay: Counterscreen for SARS-CoV-2 CPE Assay (AID 1508605); note: potency is the fitted concentration of half-maximal effect; nearly all actives have a fitted effect of over 60% in size
# [19] = molecular target: Alpha-galactosidase (Coffea arabica) (UniProt Q42656); assay: Counterscreen for Glucocerebrosidase Inhibitors: qHTS Assay for Coffee Bean alpha-Galactosidase at pH 4.5 (AID 957; active = well fitted curve in the direction sought with a large enough effect; an effect the other way counts as inactive or inconclusive)
# Alpha-galactosidase (Coffea arabica), sequence (Q42656 whole entry, looked up): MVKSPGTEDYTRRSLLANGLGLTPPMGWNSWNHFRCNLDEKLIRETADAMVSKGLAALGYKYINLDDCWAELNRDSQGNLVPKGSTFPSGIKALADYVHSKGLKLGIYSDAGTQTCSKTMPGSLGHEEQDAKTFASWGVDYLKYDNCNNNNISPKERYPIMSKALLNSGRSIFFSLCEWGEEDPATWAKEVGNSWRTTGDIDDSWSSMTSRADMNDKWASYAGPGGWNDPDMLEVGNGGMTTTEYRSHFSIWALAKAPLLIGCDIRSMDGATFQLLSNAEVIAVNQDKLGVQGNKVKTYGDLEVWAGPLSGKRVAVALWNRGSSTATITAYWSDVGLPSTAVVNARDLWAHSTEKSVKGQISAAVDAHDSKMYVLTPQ
# Outline: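 Fluorogenic qHTS at pH 4.5 (citrate buffer with Tween-20): 2 nM enzyme, 80 uM 4-MU-alpha-galactoside substrate, compound titrated 0.7 nM to 77 uM, 20 min room temperature. Glycine/NaOH stop; 4-MU read Ex 365/Em 440; Hill-equation AC50 against no-enzyme and enzyme controls.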
# [20] = molecular target: Alpha-galactosidase (Coffea arabica) (UniProt Q42656); assay: Counterscreen for Glucocerebrosidase Inhibitors: qHTS Assay for Coffee Bean alpha-Galactosidase at pH 5.9 (AID 998; active = well fitted curve in the direction sought with a large enough effect; an effect the other way counts as inactive or inconclusive)
# Outline: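 Enzyme 2 nM + cpd (0.7 nM–77 uM titration) + 4-MU-alpha-Gal 80 uM, pH 5.9 citrate/Tween-20, RT 20 min, NaOH/glycine stop pH 10, fluor 365/440. Normalized to no-enzyme and full-activity controls; Hill-fit AC50.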
# [21] = Confirmatory qHTS to identify inhibitors of SARS-CoV-2 cell entry (AID 1645844); note: potency is the fitted concentration of half-maximal effect; nearly all actives have a fitted effect of over 45% in size
# Outline: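 HEK293-ACE2, overnight seeding; cpd 1 h, 37C/5% CO2; + SARS-CoV-2-S MLV PP (Wuhan-Hu-1, ΔC19); 48 h; Bright-Glo luminescence. Data normalised to S PP and bald PP wells.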
structure (smiles),measurement,setting,value
CC(C)n1cnc2c(NCCCCCCNC(=O)OC(C)(C)C)nc(NCCO)nc21,Potency,[1],inactive
same,Potency,[2],inactive
same,Potency,[3],inactive
same,Potency,[4],28.2 µM (active)
c1ccc(C(NCCNC(c2ccccc2)c2ccccc2)c2ccccc2)cc1,outcome,[5],inactive
same,Potency,[1],inactive
same,Potency,[2],inactive
same,Potency,[3],inactive
COc1ccc(-c2oc3c(CC=C(C)C)c(O)cc(O)c3c(=O)c2O)cc1,Potency,[1],inactive
same,Potency,[2],38.5 µM (active)
same,Potency,[3],3.43 µM (active)
same,"activity change, negative = inhibition",[4],-9.03%
COc1cccc2c1C(=O)c1c(O)c3c(c(O)c1C2=O)C[C@@](O)(C(=O)CO)C[C@@H]3O[C@H]1C[C@H](N)[C@H](OC2CCCCO2)[C@H](C)O1 (some centres not stated),Potency,[6],44.7 µM (active)
same,Potency,[7],5.62 µM (active)
same,Potency,[1],inactive
same,Potency,[2],6.11 µM (active)
same,Potency,[3],6.85 µM (active)
same,Potency,[8],7.94 µM (active)
same,Potency,[9],inactive
same,outcome,[10],inactive
same,Potency,[11],12.6 µM (active)
same,"activity change, negative = inhibition",[4],-97.2% and -91.8%
CC(C)OC(=O)[C@H](C)N[P@](=O)(OC[C@H]1O[C@@H](n2ccc(=O)[nH]c2=O)[C@](C)(F)[C@H]1O)Oc1ccccc1,"parasite growth, % of DMSO control",[12],62.8%
same,"parasite growth remaining, % of DMSO control (lower = more inhibition)",[13],95.7%
same,"growth, % of control",[14],76.4%
same,Potency,[1],inactive
same,Potency,[2],inactive
same,Potency,[3],inactive
same,Potency,[15],inactive
CON=C(C(=O)N[C@@H]1C(=O)N2C(C(=O)O)=C(Cn3ccc(=N)n3CCO)CS[C@H]12)c1csc(N)n1,"parasite growth, % of DMSO control",[12],60.9%
same,"parasite growth remaining, % of DMSO control (lower = more inhibition)",[13],93.5%
same,"growth, % of control",[14],99.1%
same,Potency,[1],inactive
same,Potency,[2],inactive
same,Potency,[3],inactive
same,Potency,[15],inactive
CC[C@@]1(O)C[C@H](O[C@H]2C[C@H](N(C)C)[C@H](O[C@H]3C[C@H](O)[C@H](O[C@H]4CCC(=O)[C@H](C)O4)[C@H](C)O3)[C@H](C)O2)c2c(cc3c(c2O)C(=O)c2c(O)cccc2C3=O)[C@@H]1C(=O)OC,Potency,[1],inactive
same,Potency,[2],0.344 µM (active)
same,Potency,[3],0.344 µM (active)
same,outcome,[16],inactive
same,Potency,[9],inactive
same,outcome,[10],inactive
same,Potency,[17],3.04 µM (active)
NC[C@H]1O[C@H](O[C@@H]2[C@@H](O)[C@@H](O[C@H]3O[C@H](CO)[C@@H](O)[C@H](N)[C@@H]3O)[C@H](N)C[C@@H]2N)[C@H](O)[C@@H](O)[C@H]1O,Potency,[1],inactive
same,Potency,[2],inactive
same,Potency,[3],inactive
same,Potency,[11],inactive
same,"activity change, negative = inhibition",[4],-26.9%
CCC[C@@H](C=O)NC(=O)[C@H](CC(C)C)NC(=O)[C@H](CC(C)C)NC(=O)OCc1ccccc1 (Cbz-Leu-Leu-[Nva]-aldehyde),Potency,[1],3.43 µM (active)
same,Potency,[2],5.44 µM (active)
same,Potency,[3],12.2 µM (active)
same,Potency,[18],0.714 µM (active)
same,Potency,[4],0.891 µM (active)
CC(C)Cc1ccc([C@H](C)C(=O)O)cc1,outcome,[19],inactive
same,outcome,[20],inactive
same,Potency,[1],inactive
same,Potency,[2],inactive
same,Potency,[3],inactive
same,Potency,[15],inactive
CCCCOc1c(C(=O)c2c(F)cc(C)cc2F)cnc2n[nH]cc12,Potency,[1],5.44 µM (active)
same,Potency,[2],2.17 µM (active)
same,Potency,[3],7.69 µM (active)
same,Potency,[21],1.52 µM (active)
same,Potency,[11],inactive
same,Potency,[17],1.52 µM (active)
Cc1c(CCOc2ccc(C(=O)O)cc2)c2cc(Cl)ccc2n1C(c1ccccc1)c1ccccc1,Potency,[1],inactive
same,Potency,[2],inactive
same,Potency,[3],inactive
same,Potency,[18],12.6 µM (active)
same,Potency,[11],inactive
same,"activity change, negative = inhibition",[4],-34.5%
O=Nc1c(-c2c(O)[nH]c3cc(Br)ccc23)[nH]c2ccccc12,outcome,[19],inactive
same,outcome,[20],inactive
same,Potency,[1],inactive
same,Potency,[2],15.8 µM (active)
same,Potency,[3],inactive
same,Potency,[15],inactive
